Data: PubChem BioAssay (Tox21)
Records with an inconclusive call do not appear. Calls of active or inactive are those of the source. Unless noted, the call rests on the fitted dose curve; in most records, active means well fitted curve in the direction sought with a large enough effect in the repeat runs; inconclusive means weak or mixed curves; inactive means no such curve, though single readings can be large; an effect the other way counts as inactive or inconclusive. Positions of bridges follow the written chain, without caps; N, C: chain ends. Residues, ends and D or L forms follow the SMILES beside them.

Experiments:
[1] = qHTS assay to test for compound auto fluorescence at 535 nm (green) in HEK293 cells (AID 720680)
[2] = qHTS assay to test for compound auto fluorescence at 460 nm (blue) in HEK293 cell free culture (AID 720681)
In short: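 Blue fluorescence (Ex 405/Em 460 nm, triamterene-equivalent) was read immediately after pin transfer of compound or DMSO into medium (DMEM, 10% FBS) without cells.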

[3] = qHTS assay to test for compound auto fluorescence at 535 nm (green) in HEK293 cell free culture (AID 720682)
In short: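 Using fluorescein as calibrant, autofluorescence was quantified at 485/535 nm in cell-free DMEM containing 10% FBS after pintool addition of compound or vehicle.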

[4] = qHTS assay to test for compound auto fluorescence at 590 nm (red) in HepG2 cell free culture (AID 720684)
In short: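 No cells present: MEM + 10% FBS only. Compound pinned in, red label read (540/590 nm). Activity = fluorescence equivalent to Rose Bengal sodium.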

[5] = qHTS assay to test for compound auto fluorescence at 460 nm (blue) in HepG2 cell free culture (AID 720685)
In short: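 Cell-free plates of MEM plus 10% FBS received 23 nL compound or DMSO vehicle; blue-channel (405/460 nm) intensity scored against triamterene as reference fluorophore.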

[6] = qHTS assay to test for compound auto fluorescence at 535 nm (green) in HepG2 cell free culture (AID 720686)
[7] = qHTS assay to identify small molecule antagonists of the glucocorticoid receptor (GR) signaling pathway - cell viability counter screen (AID 720693); further: nearly all actives have a fitted effect of over 55% in size
[8] = qHTS assay for identifying genotoxic compounds that show differential cytotoxicity against isogenic chicken DT40 cell lines with known DNA damage response pathways - wild type cell line (AID 743012); further: nearly all actives have a fitted effect of over 60% in size
In short: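 Viability of DNA repair-proficient chicken DT40 cells was assessed by CellTiter-Glo luminescence following 40 h compound exposure at 37 C/5% CO2.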

[9] = qHTS assay for identifying genotoxic compounds that show differential cytotoxicity against isogenic chicken DT40 cell lines with known DNA damage response pathways - Rev3 mutant cell line (AID 743014); further: nearly all actives have a fitted effect of over 55% in size
[10] = qHTS assay for identifying genotoxic compounds that show differential cytotoxicity against isogenic chicken DT40 cell lines with known DNA damage response pathways - Rad54/Ku70 mutant cell line (AID 743015); further: nearly all actives have a fitted effect of over 60% in size
[11] = qHTS assay to identify small molecule antagonists of the androgen receptor (AR) signaling pathway - cell viability counter screen (AID 743033; further: nearly all actives have a fitted effect of over 45% in size)
[12] = target: Androgen receptor (Homo sapiens) (UniProt P10275); assay: qHTS assay to identify small molecule antagonists of the androgen receptor (AR) signaling pathway (AID 743035; active means well fitted inhibition curve with a large enough effect in the signal ratio in the repeat runs, not every such curve was filed as active; the % refers to the signal ratio)
In short: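 Reporter HEK293 cells were exposed to compounds and R1881 overnight (16 h, 37C); beta-lactamase activity was then quantified by FRET fluorescence.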

[13] = target: Androgen receptor (Homo sapiens) (UniProt P10275); assay: qHTS assay to identify small molecule agonists of the androgen receptor (AR) signaling pathway (AID 743036; active means well fitted activation curve with a large enough effect in the signal ratio in the repeat runs, with a control signal flat, not every such curve was filed as active; the % refers to the signal ratio)
In short: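 In this Tox21 qHTS, 2,000 HEK293 AR-bla cells per well were incubated with compounds for 16 h at 37C and 5% CO2. Fluorescence intensity was recorded 2 h after adding LiveBLAzer B/G FRET substrate at room temperature.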

[14] = target: Androgen receptor (Homo sapiens) (UniProt P10275); assay: qHTS assay to identify small molecule agonists of the androgen receptor (AR) signaling pathway using the MDA cell line (AID 743040; further: nearly all actives have a fitted effect of over 20% in size)
In short: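 Stable MMTV-luciferase reporter in MDA-kb2 cells; note the promoter carries GR as well as AR response elements. 16 h compound treatment, 37C, 0% CO2; ONE-Glo luminescence endpoint.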

[15] = qHTS assay to identify small molecule antagonists of the androgen receptor (AR) signaling pathway using the MDA cell line - cell viability counter screen (AID 743041; further: nearly all actives have a fitted effect of over 45% in size)
In short: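 Using the breast carcinoma line MDA-kb2 AR-luc, test chemicals were co-incubated with R1881 for 16 h; CellTiter-Fluor reagent, added at 15.5 h, provided a fluorescence measure of live cells.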

[16] = target: Androgen receptor (Homo sapiens) (UniProt P10275); assay: qHTS assay to identify small molecule antagonists of the androgen receptor (AR) signaling pathway using the MDA cell line (AID 743042; further: nearly all actives have a fitted effect of over 55% in size)
In short: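 Antagonist mode: compounds plus R1881 agonist added to MDA-kb2 AR-luc cells, incubated 16 h at 37C. Luciferase reporter luminescence quantified, with multiplexed CellTiter-Fluor readout for cell viability.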

[17] = qHTS assay to test for compound auto fluorescence at 460 nm (blue) in HepG2 cells (AID 720687)
In short: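 Blue-channel autofluorescence (Ex/Em 405/460 nm, triamterene-equivalent) was measured after 1 hr compound exposure at 37 C, 5% CO2. Cells were HepG2, plated overnight at 37 C in MEM plus 10% FBS.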

[18] = target: Glucocorticoid receptor (Homo sapiens) (UniProt P04150); assay: qHTS assay to identify small molecule agonists of the glucocorticoid receptor (GR) signaling pathway (AID 720691; active means well fitted activation curve with a large enough effect in the signal ratio in the repeat runs, not every such curve was filed as active; the % refers to the signal ratio); details: GR-bla HeLa, beta-lactamase reporter ratio, 18 h; activation: at 62.4 µM (top of the series)
In short: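 Compounds in DMSO, alongside positive controls, were added to GR-bla HeLa reporter cells and incubated 18 h at 37 C; GRE-driven beta-lactamase was detected by fluorescence after 2 h with FRET substrate at room temperature.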

[19] = target: Glucocorticoid receptor (Homo sapiens) (UniProt P04150); assay: qHTS assay to identify small molecule antagonists of the glucocorticoid receptor (GR) signaling pathway (AID 720692; active means well fitted inhibition curve with a large enough effect in the signal ratio in the repeat runs, not every such curve was filed as active; the % refers to the signal ratio)
In short: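 In a 1536-well cell format, compounds were added 4 h after seeding GR-bla HeLa cells, together with dexamethasone at 5 nM final; reporter activity was measured by FRET-substrate fluorescence following 18 h at 37 C.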

Measured: Potency

Sequence of Androgen receptor (Homo sapiens) (P10275 whole entry, looked up): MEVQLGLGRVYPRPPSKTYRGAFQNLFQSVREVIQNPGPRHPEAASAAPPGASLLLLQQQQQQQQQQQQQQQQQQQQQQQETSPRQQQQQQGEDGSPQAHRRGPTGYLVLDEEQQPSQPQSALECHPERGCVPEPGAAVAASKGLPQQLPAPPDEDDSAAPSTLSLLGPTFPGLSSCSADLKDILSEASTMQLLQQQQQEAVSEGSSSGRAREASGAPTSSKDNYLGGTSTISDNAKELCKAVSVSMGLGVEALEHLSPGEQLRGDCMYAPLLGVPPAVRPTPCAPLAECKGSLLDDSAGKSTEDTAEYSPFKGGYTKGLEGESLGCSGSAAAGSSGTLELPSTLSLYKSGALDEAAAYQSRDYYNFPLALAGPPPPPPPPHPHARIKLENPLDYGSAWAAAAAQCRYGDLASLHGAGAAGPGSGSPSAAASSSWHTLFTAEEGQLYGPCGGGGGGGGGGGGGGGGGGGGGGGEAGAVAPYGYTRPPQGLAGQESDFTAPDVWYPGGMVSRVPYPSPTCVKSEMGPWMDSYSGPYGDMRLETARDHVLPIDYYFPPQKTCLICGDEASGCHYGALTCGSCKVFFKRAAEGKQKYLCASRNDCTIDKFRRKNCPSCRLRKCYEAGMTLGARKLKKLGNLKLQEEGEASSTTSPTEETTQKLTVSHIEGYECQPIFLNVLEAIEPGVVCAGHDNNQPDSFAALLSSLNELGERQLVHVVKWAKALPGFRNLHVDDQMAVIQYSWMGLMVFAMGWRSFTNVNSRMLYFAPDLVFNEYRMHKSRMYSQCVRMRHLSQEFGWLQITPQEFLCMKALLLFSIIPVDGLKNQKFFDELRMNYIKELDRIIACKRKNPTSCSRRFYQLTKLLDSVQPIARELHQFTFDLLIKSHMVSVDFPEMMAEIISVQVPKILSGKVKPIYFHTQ
Sequence of Glucocorticoid receptor (Homo sapiens) (P04150 whole entry, looked up): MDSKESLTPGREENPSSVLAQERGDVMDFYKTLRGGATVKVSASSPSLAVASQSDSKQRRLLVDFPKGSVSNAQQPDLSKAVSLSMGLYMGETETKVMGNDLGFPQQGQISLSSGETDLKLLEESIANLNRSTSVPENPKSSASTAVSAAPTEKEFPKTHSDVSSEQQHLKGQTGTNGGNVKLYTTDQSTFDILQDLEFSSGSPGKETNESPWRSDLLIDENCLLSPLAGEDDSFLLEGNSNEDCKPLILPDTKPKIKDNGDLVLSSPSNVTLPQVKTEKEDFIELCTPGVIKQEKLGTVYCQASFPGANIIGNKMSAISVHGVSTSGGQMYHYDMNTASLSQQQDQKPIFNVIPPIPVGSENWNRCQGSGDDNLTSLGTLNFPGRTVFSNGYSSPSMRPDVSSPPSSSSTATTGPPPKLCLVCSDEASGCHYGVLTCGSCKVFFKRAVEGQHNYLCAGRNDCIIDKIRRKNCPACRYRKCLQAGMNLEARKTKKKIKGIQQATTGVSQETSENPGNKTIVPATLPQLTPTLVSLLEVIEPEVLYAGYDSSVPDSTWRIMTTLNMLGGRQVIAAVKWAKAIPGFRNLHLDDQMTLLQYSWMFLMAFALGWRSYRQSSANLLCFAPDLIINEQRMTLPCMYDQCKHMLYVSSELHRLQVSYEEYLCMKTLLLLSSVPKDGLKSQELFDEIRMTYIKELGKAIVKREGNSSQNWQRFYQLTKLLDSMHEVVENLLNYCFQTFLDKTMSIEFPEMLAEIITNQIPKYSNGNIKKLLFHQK

CC(C)CCCC(C)NC(C)C (stereo not given)
not listed: [17] | [18] | [19]
inactive: all other assays above

CN1CCN2c3ncccc3Cc3ccccc3C2C1 (stereo not given)
not listed: [5] | [8] | [10] | [11] | [12] | [13] | [14] | [16]
inactive: all other assays above

CS(=O)(=O)c1ccc(C2=C(c3ccccc3)C(=O)OC2)cc1
not listed: [8] | [12] | [13] | [14] | [16]
inactive: all other assays above

NCCCC[C@H](NC(=O)[C@@H]1CCCN1C(=O)[C@@H]1CSSC[C@H](NC(=O)CNC(=O)CNC(=O)CN)C(=O)N[C@@H](Cc2ccc(O)cc2)C(=O)N[C@@H](Cc2ccccc2)C(=O)N[C@@H](CCC(N)=O)C(=O)N[C@@H](CC(N)=O)C(=O)N1)C(=O)NCC(N)=O (H-GGGCYFQNCPKG-NH2; disulfide 4-9)
not listed: [12] | [13] | [14] | [16] | [17]
inactive: all other assays above

CCC(=O)O[C@@H]1CC(=O)O[C@H](C)C/C=C/C=C/[C@H](O)[C@H](C)C[C@H](CC=O)[C@H](O[C@@H]2O[C@H](C)[C@@H](O[C@H]3C[C@@](C)(O)[C@@H](OC(=O)CC)[C@H](C)O3)[C@H](N(C)C)[C@H]2O)[C@H]1OC
not listed: [10] | [12] | [13] | [14] | [16]
inactive: all other assays above

NCCC(=O)[N-][C@@H](Cc1cnc[nH]1)C(=O)O.[Zn]
not listed: [8] | [12] | [13] | [14] | [16] | [18] | [19]
inactive: all other assays above

CCOC(=O)c1cc(-c2ccccc2)nc2ccc(C)cc12
not listed: [8] | [9] | [10] | [13] | [19]
inactive: all other assays above
